JMJD2A Tudor: JMJD2A Tudor domain (human) inhibition | AlphaScreen JMJD2A-Tudor / H3K4me3 peptide binding | Potency, µM (top dose mostly 114 µM), for inactives: at the top dose activity change, negative = inhibition, usual class: inhibitors | hit rate 4.4% among 390,000 | AID 504339; note: % is set by controls: 0 for no effect and ±100 for the full control effect; nearly all actives have a fitted effect of over 50% in size
BAZ2B inh: BAZ2B (human) inhibition; hit rate 4.4% among 360,000; Q9UIF8; Potency, µM (series often up to 114 µM), inactives show at the highest dose activity change, negative = inhibition, actives largely listed as inhibitors; AlphaScreen BAZ2B-H3K14Ac peptide displacement; note: % is set by controls: 0 for no effect and ±100 for the full control effect; nearly all actives have a fitted effect of over 60% in size
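Complex of BAZ2B and biotin-H3K14Ac (50 nM apiece) forms over 30 min at RT, then faces library compounds up to 110 uM for another 30 min; AlphaScreen beads added, 20 min dark incubation, luminescence read.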
HP1b chromo inh: HP1-beta chromodomain-methylated histone interaction inhibition; P83916; AlphaScreen HP1-beta / biotin-H3K9me3 peptide binding; Potency, µM (highest dose often 114 µM), without a hit: at the highest dose activity change, negative = inhibition, usual class: inhibitors; hit rate 0.56% among 390,000; AID 540317; note: nearly all actives have a fitted effect of over 70% in size
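Compound inhibition of the preformed complex between 50 nM HP1-beta and 50 nM biotinylated H3K9me3 peptide was read by AlphaScreen. Buffer was PBS pH 7.4 with 0.01% Tween-20. Incubations ran 30 min at room temperature, with 10 ug/mL donor/acceptor beads.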
12-LOX inh: blocks human arachidonate 12S-lipoxygenase | Potency, µM (doses to about 108 µM), without a hit: at the top dose activity change, negative = inhibition, most hits filed as inhibitors | purified 12hLO, xylenol orange hydroperoxide absorbance | AID 1671190 | P18054 | hit rate 1.1% among 580,000; note: % is set by controls: 0 for no effect and ±100 for the full control effect
Target sequence (P18054 whole entry, looked up): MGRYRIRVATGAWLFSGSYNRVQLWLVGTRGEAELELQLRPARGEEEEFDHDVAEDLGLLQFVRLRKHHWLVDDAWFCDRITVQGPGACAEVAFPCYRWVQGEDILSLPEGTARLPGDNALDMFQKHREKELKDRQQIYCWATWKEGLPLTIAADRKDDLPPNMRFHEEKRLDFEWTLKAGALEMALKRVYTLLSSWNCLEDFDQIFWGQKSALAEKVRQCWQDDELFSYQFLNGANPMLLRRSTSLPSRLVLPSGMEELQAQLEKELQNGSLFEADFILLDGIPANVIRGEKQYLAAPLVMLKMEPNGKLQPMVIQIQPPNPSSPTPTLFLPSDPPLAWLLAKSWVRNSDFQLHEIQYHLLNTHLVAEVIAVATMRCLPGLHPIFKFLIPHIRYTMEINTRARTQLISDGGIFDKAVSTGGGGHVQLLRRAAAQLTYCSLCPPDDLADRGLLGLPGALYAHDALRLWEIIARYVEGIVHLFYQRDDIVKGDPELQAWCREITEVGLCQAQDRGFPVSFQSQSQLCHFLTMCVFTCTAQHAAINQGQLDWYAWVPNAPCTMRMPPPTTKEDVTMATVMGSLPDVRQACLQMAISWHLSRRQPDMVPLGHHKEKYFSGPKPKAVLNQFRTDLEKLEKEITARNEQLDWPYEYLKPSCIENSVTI
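Purified human 12hLO (150 nM final) in 25 mM Hepes, 0.01% Triton X-100, pH 7.0 was preincubated 15 min at room temperature with compound. Then 40 uM arachidonic acid was added, 30 min. Hydroperoxide was read by Fe-XO absorbance ratio 573/405 nm.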
Sfp inh: Sfp phosphopantetheinyl transferase inhibition. Potency, µM, for the others: largest response in the series, negative = inhibition, hits mostly inhibitors. Biochemical Sfp PPTase activity, qHTS. hit rate 3.5% among 310,000;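 note: the enzyme is Sfp with the accession as filed and its product quenches rhodamine fluorescence; 0% = enzyme reaction without inhibitor and -100% = no enzyme wells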
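Fluorescence-quenching assay: 15 nM Sfp-PPTase preincubated 15 min at room temperature with compound, then 5 uM rhodamine-CoA and 12.5 uM BHQ-2-labelled YbbR peptide added. Fluorescence (ex 525/em 598 nm) read at start and after 30 min; difference gives rate.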
G9a block: blocks human histone lysine methyltransferase G9a. Q96KQ7. hit rate 8.8% among 350,000. Potency, µM (top dose mostly 102 µM), for inactives: at the top dose activity, negative = inhibition, most hits filed as inhibitors. G9a H3K9 monomethylation, AlphaScreen, 2 h; note: % is set by controls: 0 for no effect and ±100 for the full control effect; nearly all actives have a fitted effect of over 75% in size
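Enzyme 20 nM + cpd, 15 min RT; add b-H3K9 pep 500 nM / SAM 20 uM; 2 h RT; anti-H3K9me1 Ab 0.5 ug/mL + SA donor / anti-rabbit acceptor beads 20 ug/mL each, 10 min; AlphaScreen read.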
Starred values were filed as active, the others as inactive; ! = not active in a repeat; [ ] = remark or other dose. A selection: hits, their analogues and other compounds. The true share with any hit is near 8.7%. Calls come from the whole dose curve; as a rule, active = well fitted curve in the direction sought with a large enough effect; inconclusive = small, poorly fitted or top-dose-only effect, or another doubt; inactive = no such curve, though single readings can be large; an effect the other way counts as inactive or inconclusive. Potency is the fitted concentration of half-maximal effect.

How did COC(=O)c1ccc(CC(Cc2ccc(C(=O)OC)o2)(C(C)=O)C(C)=O)o1 do in these assays?
12-LOX inh: 16%

What do the screens show for `CN1CCN(Cc2ccc(OCc3ccccc3)cc2)CC1`?
JMJD2A Tudor: -22%; BAZ2B inh: -30%; HP1b chromo inh: 34%; 12-LOX inh: inconclusive; Sfp inh: 3%; G9a block: 6%[59 µM]

How did CCN(CC)CCCC(C)NC(=O)c1cccc(S(=O)(=O)N2CCc3ccccc32)c1 (stereo not drawn) do in these assays?
JMJD2A Tudor: -28%; BAZ2B inh: -12%; HP1b chromo inh: -16%; 12-LOX inh: 0%; Sfp inh: 2%; G9a block: 45µM*

Results for CCOc1ccc(NC(=S)Nc2cc(C)[nH]n2)cc1 ?
JMJD2A Tudor: inconclusive; BAZ2B inh: inconclusive; HP1b chromo inh: -14%; 12-LOX inh: 40µM*; Sfp inh: 5%; G9a block: -136%[59 µM]

Results for CC(=O)c1sc2nc(C)c3c(c2c1N)CCCC3 ?
JMJD2A Tudor: 22%; BAZ2B inh: -14%; HP1b chromo inh: 85%; 12-LOX inh: inconclusive; Sfp inh: inconclusive; G9a block: 6%

What do the screens show for `O=C(COc1ccc(Cl)cc1)NCc1ccc(-c2nn3cnnc3s2)cc1`?
12-LOX inh: 4%

How did C/C(=N\Nc1nc2ccccc2c(=O)n1O)c1ccco1 do in these assays?
JMJD2A Tudor: inconclusive; BAZ2B inh: -4%; HP1b chromo inh: inconclusive; 12-LOX inh: -1%; Sfp inh: 79µM*; G9a block: 79µM*

What do the screens show for `CCS(=O)(=O)N1CCCC(C(=O)NCc2ccncc2)CCNC(=O)CC1` (stereo not drawn)?
12-LOX inh: 4%

Results for CCOc1cc(C(=O)Nc2cc3c(cc2N2CCOCC2)n(C)c(=O)n3C)cc(OCC)c1OCC ?
JMJD2A Tudor: 25µM*!; BAZ2B inh: -33%; HP1b chromo inh: 17%; 12-LOX inh: 0%; Sfp inh: 10%; G9a block: 14%

How did Cc1ccc(/C=C2/NC(=O)N(Cc3ccccc3F)C2=O)o1 do in these assays?
JMJD2A Tudor: inconclusive; BAZ2B inh: 3%; HP1b chromo inh: -7%; 12-LOX inh: inconclusive; Sfp inh: 14µM*; G9a block: 32µM*

What do the screens show for `O=C(O)C1CCC(C(=O)O)CC1` (stereo not drawn)?
12-LOX inh: -15%

What do the screens show for `COc1ccccc1N1CCN(Cc2cc3c(cc2Br)OCCO3)CC1`?
JMJD2A Tudor: inconclusive; BAZ2B inh: inconclusive; HP1b chromo inh: -12%; 12-LOX inh: inconclusive; Sfp inh: -4%; G9a block: inconclusive

How did Cn1nnnc1SCc1nnc(-c2ccc(Cl)cc2)o1 do in these assays?
JMJD2A Tudor: 3%; BAZ2B inh: -15%; HP1b chromo inh: 56%; 12-LOX inh: -6%; Sfp inh: 13%; G9a block: 6%[59 µM]

What do the screens show for `CCN(CC)c1ccc(NC(=O)c2ccco2)cc1`?
JMJD2A Tudor: inconclusive; BAZ2B inh: -34%; HP1b chromo inh: -1%; 12-LOX inh: -28%; Sfp inh: -7%; G9a block: 35µM*

What do the screens show for `O=[S+]1([O-])CCCN1C1CCN([S+](=O)([O-])c2ccc(C(F)(F)F)cc2)CC1`?
12-LOX inh: 5%[6.33 µM]

How did Nc1nc(N)nc(-c2ccccn2)n1 do in these assays?
JMJD2A Tudor: 50µM*; BAZ2B inh: 20µM*; HP1b chromo inh: 22%; 12-LOX inh: 41%; Sfp inh: -8%; G9a block: -44%[59 µM]

What do the screens show for `COC(=O)C(C#N)c1nc2ccccc2nc1NCC(C)C` (stereo not drawn)?
12-LOX inh: -7%

What do the screens show for `Cc1c(C(=O)c2ccc(N(C)C)cc2)c2ccccn2c1CCC#N`?
JMJD2A Tudor: inconclusive; BAZ2B inh: inconclusive; HP1b chromo inh: inconclusive; 12-LOX inh: inconclusive; Sfp inh: -3%; G9a block: 45µM*

Results for CN1C(=O)C2(CCN(C(=O)NC3CCCCC3)CC2)c2ccccc21 ?
12-LOX inh: 6%

What do the screens show for `O=C(CSc1nc(-c2ccc3c(c2)OCO3)nc2cc(=O)[nH]n12)NCCc1ccccc1`?
12-LOX inh: 0%

What do the screens show for `Cc1cc(NC(=O)CN2CC3CC(C2)c2cccc(=O)n2C3)nc2c1c(=O)oc1ccccc12` (stereo not drawn)?
BAZ2B inh: inconclusive; Sfp inh: -2%; G9a block: 35µM*

Results for CCc1nc2c(sc3nc4c(cc32)COC(C)(C)C4)c(=O)n1Cc1ccccc1 ?
JMJD2A Tudor: -22%; BAZ2B inh: 8%; HP1b chromo inh: 20%; 12-LOX inh: 3%; Sfp inh: -1%; G9a block: inconclusive

How did Cc1cccc(C(=O)NC(=S)NC(C)c2ccccc2)c1 (stereo not drawn) do in these assays?
JMJD2A Tudor: -35%; HP1b chromo inh: 20%; 12-LOX inh: 6.3µM*

Results for CCOc1ccc(-n2nnnc2SCC(=O)NNC(=O)c2ccco2)cc1 ?
JMJD2A Tudor: 22µM*; BAZ2B inh: 0%; HP1b chromo inh: -7%; 12-LOX inh: -9%; Sfp inh: -8%

Results for Cc1cccc(N2C(=O)CC(N3CCN(Cc4ccc(Cl)cc4)CC3)C2=O)c1 (stereo not drawn) ?
JMJD2A Tudor: -12%; BAZ2B inh: -16%; HP1b chromo inh: 44%; 12-LOX inh: 33%; Sfp inh: 9%; G9a block: 40µM*

How did COc1ccc(OC)c(/C=C2\SC(N3CCCC(C)C3)=NC2=O)c1 (stereo not drawn) do in these assays?
JMJD2A Tudor: 8%; BAZ2B inh: -4%; HP1b chromo inh: 46%; 12-LOX inh: inconclusive; Sfp inh: inconclusive; G9a block: 28µM*

What do the screens show for `Cc1cccc(NC(=S)NCCc2c[nH]c3ccccc23)c1`?
JMJD2A Tudor: inconclusive; BAZ2B inh: inconclusive; HP1b chromo inh: -26%; 12-LOX inh: 40µM*; Sfp inh: 20%; G9a block: 8%[59 µM]

Results for O=C(N/C(=C\c1ccc(-c2ccccc2)o1)C(=O)N1CCOCC1)c1ccccc1 ?
JMJD2A Tudor: 56µM*; BAZ2B inh: -32%; HP1b chromo inh: -24%; 12-LOX inh: -16%; Sfp inh: -2%; G9a block: 50µM*
